PubChem BioAssay AID651956 (Broad Institute, 2012)
Entries with a potency or affinity are not part of this list. Inconclusive results are not listed. A number with no mark means an inactive call.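 Rule for the calls: active = in every test run, a fitted half-maximal concentration for signal decrease at or below twice the highest tested concentration; inconclusive = runs disagree, flat 30 to 70% decrease, or poor fit; inactive = the rest.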

Assay: miR-122 activators in hepatoma reporter cells, dose response, cell-based, Huh7 psiCHECK-miR122, Renilla luciferase, cherry-picked (AID 651956);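 note: Renilla luciferase from a miR-122 sensor reporter so lower signal means miR-122 activation; 0% = median neutral control wells and -100% = median positive control wells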
Conditions: 48 h; series mostly up to 35 µM; activity change, negative = signal decrease: at the top concentration

| SMILES | activity change, negative = signal decrease |
| --- | --- |
| CN1C(=O)c2cc(NC(=O)c3ccc4c(c3)OCO4)ccc2OC[C@H]2O[C@@H](CC(=O)O)CC[C@@H]21 | -34% |
| CN1C(=O)c2cc(NC(=O)c3cccc(F)c3)ccc2OC[C@@H]2O[C@@H](CC(=O)O)CC[C@H]21 | 28.9% [at 30 µM] |
| CCCCNC(=O)Nc1nnc(-c2ccc(OCC)cc2)o1 | -1.33% |
| C[C@H](NC(=O)C[C@@H]1CC[C@H]2[C@H](COc3ccc(NS(=O)(=O)c4ccc(Cl)cc4)cc3C(=O)N2C)O1)c1ccccc1 | 70.4% |
| CN(C(=O)C12CC3CC(CC(C3)C1)C2)C1CCS(=O)(=O)C1 (stereo not drawn) | 24.3% |
| COCC(=O)Nc1ccc2c(c1)C(=O)N(C)[C@@H]1CC[C@@H](CC(=O)OC)O[C@@H]1CO2 | 8.79% |
| CCNC(=O)C[C@H]1CC[C@H]2[C@@H](COc3ccc(NC(=O)c4ccccc4)cc3C(=O)N2C)O1 | 36.5% |
| CN1C(=O)c2cc(NC(=O)Nc3ccccc3F)ccc2OC[C@@H]2O[C@H](CC(=O)O)CC[C@@H]21 | 3.48% [at 30 µM] |
| COc1ccc(NC(=O)COC(=O)CCCc2c[nH]c3ccccc23)cc1 | -11.8% |
| Cc1c(CC(=O)NCCCC(=O)O)c(=O)oc2cc3occ(-c4ccccc4)c3cc12 | -37.3% |
| COc1cc(N)c(Cl)cc1NC(=O)c1ccccc1 | -28% |
| CC(C)N(C[C@@H]1N[C@@H](CO)[C@@H]1c1ccccc1)S(=O)(=O)c1ccccc1 | 88.1% |
| Fc1ccc(CN2CCN(c3ncnc4scc(-c5ccc(F)cc5)c34)CC2)cc1 | 62.3% |
| CN1C(=O)c2cc(NC(=O)c3ccc4c(c3)OCO4)ccc2OC[C@@H]2O[C@@H](CC(=O)O)CC[C@@H]21 | 155% |
| Cc1cc2n(n1)C(c1cn(-c3ccccc3)nc1C)Nc1c(C)cccc1-2 (stereo not drawn) | 51.5% |
| CN1C(=O)c2cc(NC(=O)Cc3ccccc3)ccc2OC[C@H]2O[C@@H](CC(=O)NC3CCC3)CC[C@@H]21 | 6.97% |
| CCCN(C[C@@H]1N[C@@H](CO)[C@H]1c1ccc(-c2cccnc2)cc1)C(C)=O | -34.4% |
| Cc1ccc(-c2noc(CCC(=O)Nc3ccccc3C)n2)cc1 | -15.5% |
| CSc1cccc(NS(=O)(=O)c2ccccc2)c1 | 535% |

| SMILES | activity change, negative = signal decrease |
| --- | --- |
| CC(C)C(=O)Nc1ccc2c(c1)C(=O)N(C)[C@H]1CC[C@H](CC(=O)NCCc3ccccc3)O[C@H]1CO2 | 182% |
| CC(=O)N1[C@H](CO)[C@@H](c2ccccc2)[C@H]1CN(C)C(=O)CN1CCOCC1 | -6.99% |
| CCCNC(=O)C[C@@H]1CC[C@H]2[C@H](COc3ccc(NC(=O)c4ccc(C(F)(F)F)cc4)cc3C(=O)N2C)O1 | 0% |
| O=C(c1ccco1)N1CCN(C2CC(=O)N(c3ccccc3)C2=O)CC1 (stereo not drawn) | 43.9% |
| COc1cccc(CNC(=O)C[C@@H]2CC[C@@H]3[C@@H](COc4ccc(NC(C)=O)cc4C(=O)N3C)O2)c1 | 11.7% |
| CC(C)c1ccc(CNC(=O)CSCC(=O)Nc2ccc3ccccc3c2)cc1 | -18.8% |
| C[C@@H]1CN([C@H](C)CO)S(=O)(=O)c2ccc(C3=CCCC3)cc2O[C@@H]1CN(C)C(=O)c1ccc(F)cc1 | -60.6% |
| COCC(=O)N1[C@H](CO)[C@H]2c3ccccc3N(C(=O)c3ccccc3F)C[C@H]21 | -11% |
| COc1ccc(CN2CCN(Cc3cccn3-c3ncccn3)CC2CCO)c(C)c1C (stereo not drawn) | -44.7% |
| CN(C[C@H]1N[C@@H](CO)[C@@H]1c1ccc(C2=CCCC2)cc1)C(=O)c1ccccn1 | 209% |
| CCN(C[C@H]1[C@H](c2ccccc2)[C@H](CO)N1C(=O)COC)S(C)(=O)=O | -18.1% |
| CCCCC(=O)NC(c1ccccc1OC)c1ccc2cccnc2c1O (stereo not drawn) | 4.09% |
| CCc1nc2sc(C)c(C)c2c(=O)n1CCO | 51.5% |
| COCC(=O)Nc1ccc2c(c1)C(=O)N(C)[C@@H]1CC[C@H](CC(=O)NCc3ccccc3F)O[C@H]1CO2 | 372% |
| c1ccc(CCCNCCCn2cnc3c(OCc4ccccc4)ncnc32)cc1 | 40.4% |
| N#Cc1c(N)nc2c(c1-c1cccs1)CCCC2 | 42.8% |
| CO[C@H]1CN(C)C(=O)c2cc(NC(=O)c3ccccc3F)ccc2OC[C@@H](C)N(C)C[C@@H]1C | -13.2% |
| CO[C@H]1CN(C)C(=O)c2cc(NC(C)=O)ccc2OC[C@@H](C)N(C(=O)CC2CC2)C[C@H]1C | -10% |
| C/C=C/c1ccc([C@@H]2[C@@H](CNC(=O)c3ccncc3)N(C(=O)CC)[C@H]2CO)cc1 | -20% |
